{
  "source": "PubChem BioAssay (EPA / NIEHS)",
  "note": "Active and inactive are the calls of the source. The calls were made as follows: active = hit-call score of the fitted dose curve at least 0.9, where 1 is the maximum; inactive = score below 0.9.",
  "data": [
    {"assay": "BSK_BF4T_SRB: Viability Assessment in the BioMAP Diversity Plus: BF4T Assay (AID 2284274)", "details": "primary human bronchial epithelial cells with fibroblasts", "method_in_brief": "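Cytotoxicity measured as total protein: cells fixed with 10% TCA, stained with 0.1% SRB, read at 560 nm. Bronchial epithelial/dermal fibroblast co-culture, 24 h after dosing, with positive-direction fitting relative to DMSO.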", "values": [
      {"molecule": "C=C(C)C(=O)OCC(F)(F)C(F)(F)C(F)(F)F", "outcome": "inactive"},
      {"molecule": "C=CC(F)(F)C(F)(F)C(F)(F)C(F)(F)C(F)(F)C(F)(F)C(F)(F)C(F)(F)C=C", "outcome": "inactive"},
      {"molecule": "C=C(C)C(=O)OCC(F)(F)C(F)(F)C(F)(F)C(F)(F)C(F)(F)C(F)(F)C(F)(F)F", "outcome": "inactive"},
      {"molecule": "Cc1ccc(S(=O)(=O)OCC(F)(F)C(F)(F)C(F)(F)C(F)(F)C(F)(F)C(F)F)cc1", "outcome": "inactive"},
      {"molecule": "FC(F)(F)C(F)(F)CNCC(F)(F)C(F)(F)F", "outcome": "inactive"},
      {"molecule": "FC(F)(F)C(F)(F)C(F)(F)N(C(F)(F)C(F)(F)C(F)(F)F)C(F)(F)C(F)(F)C(F)(F)F", "outcome": "inactive"},
      {"molecule": "OCC(F)(F)C(F)(F)C(F)(F)C(F)(F)C(F)(F)C(F)(F)F", "outcome": "inactive"},
      {"molecule": "CC(C)(C)C(=O)CC(=O)C(F)(F)C(F)(F)C(F)(F)F", "outcome": "inactive"},
      {"molecule": "FC(F)(F)C(F)(F)C(F)(F)C(F)(F)C(F)(F)C(F)(F)C(F)(F)Br", "outcome": "inactive"},
      {"molecule": "CCO[Si](CCC(F)(F)C(F)(F)C(F)(F)C(F)(F)C(F)(F)C(F)(F)F)(OCC)OCC", "outcome": "inactive"},
      {"molecule": "FC(F)(F)C(F)(F)C(F)(F)C(F)(F)CCI", "outcome": "inactive"},
      {"molecule": "FC(F)(F)C(F)(F)C(F)(F)C(F)(F)C(F)(F)C(F)(F)C(F)(F)C(F)(F)F", "outcome": "inactive"},
      {"molecule": "FC(F)(F)C(F)(F)C(F)(F)C(F)(F)C(F)(F)C(F)(F)C(F)(F)C(F)(F)CCS", "outcome": "inactive"},
      {"molecule": "O=C(O)C(F)(F)C(F)(F)C(F)(F)C(F)(F)C(F)(F)C(F)(F)C(F)(F)C(F)(F)C(F)(F)C(F)(F)C(F)(F)C(F)(F)F", "outcome": "inactive"},
      {"molecule": "OCC(F)(F)C(F)(F)C(F)(F)F", "outcome": "inactive"}
    ]}
  ]
}
